Screening results as filed in PubChem.
DENV2 CPE rescue = protects cells from dengue virus 2 cytopathic effect; CPE inhibition, % at 9.99 µM; 1.7% of 350,000 active; DENV2-infected cells, cytopathic effect rescue, plate reader; in the data active means CPE inhibition above about 20%, passing the limit was not always enough; inconclusive means no clear call, values can overlap the other calls; tested in BHK-21 cells
AF4-AF9 inh = blocks AF4 peptide binding to human AF9. 0.47% of 350,000 active. AlphaScreen, biotin-AF4 peptide binding to FLAG-AF9. AID 651704. P42568. inhibition, % at 10 µM;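 active means every replicate reaching a set inhibition limit, whatever the replicate mean, cut at about 25% in these data; inconclusive means mean inhibition reaches that limit but some replicates miss it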
ERp5 block = blocks human ERp5 reductase activity on insulin | inhibition, % at 9.99 µM | 0.05% of 350,000 active | AID 651711 | ERp5 insulin aggregation, absorbance 650 nm, 90 min;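 active means mean replicate inhibition above about 25%, with every replicate also reaching it, limit read from the data, passing the limit was not always enough; inconclusive means only one of those two criteria met; inactive means neither criterion met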
PDI turbidity = inhibitors of human protein disulfide isomerase; P07237; PDI insulin aggregation turbidity, A650, 90 min; inhibition, % at 10 µM; 0.052% of 350,000 active;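 active means mean inhibition across replicates of 30% or more, whatever share of single replicates reach that level; inconclusive means mean inhibition below 30% while every single replicate reaches 30%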
ERAP1 HTS inh = inhibitors of human ERAP1 aminopeptidase | Q9NZ08 | recombinant ERAP1, Leu-AMC fluorescence, 60 min | inhibition, % at 10.7 µM | 0.15% of 340,000 active;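 active means mean replicate inhibition of at least 30%, or all replicates individually reaching that 30% level; inactive means mean below 30% and not every replicate reaching it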
Numbers stand for hits; – = inactive; ? = inconclusive; · = no result given. Only some compounds are listed: those with a hit (about 1.8% of all), similar ones and a draw of the others.

SMILES	DENV2 CPE rescue	AF4-AF9 inh	ERp5 block	PDI turbidity	ERAP1 HTS inh
COP(=O)(NC(=O)C(Cl)(Cl)Cl)OC	–	27	–	–	–
Cc1ccccc1-c1ccc([C@@H]2[C@H](CO)N3CCCCN(C(=O)Cc4ccccn4)C[C@@H]23)cc1	–	–	–	·	–
CCOc1cc2c(cc1OCC)-n1cccc1C(c1cc(OC)ccc1F)NC2 (stereo unspecified)	–	27	–	–	–
CN(C)CC1CSCCC1(O)c1ccc(C(F)(F)F)cc1 (stereo unspecified)	69	–	–	–	–
NCCc1c[nH]c2ccccc12	63	–	–	·	–
COP(=O)(NC(C)=O)SC (stereo unspecified)	–	–	–	–	–
COC(=O)[C@H]1[C@H](CO)[C@H]2Cn3c(ccc(/C=C/c4ccccc4)c3=O)[C@@H]1N2Cc1ccccc1F	–	–	–	·	–
COC(=O)C1C(OC(=O)c2ccccc2)CC2CCC1[N+]2(C)C (stereo unspecified)	–	·	–	·	51
CCOc1cc2c(cc1OCC)-n1cccc1C(c1ccccc1F)NC2 (stereo unspecified)	–	?	–	–	–
COC(=O)C1=C(c2ccc(OC(F)(F)F)cc2)C[C@@H]2CC[C@H]1N2C(=O)NCCOc1ccc(OC)cc1	26	–	–	–	·
CC1=NCCc2c1[nH]c1cc(O)ccc21	–	–	–	–	53
O=C(Cc1cccnc1)N1CCCCN2[C@H](CO)[C@@H](c3ccc(C#CC4CC4)cc3)[C@@H]2C1	–	–	–	·	–
CCN(CC)P(c1n(C)cc[n+]1C)N(CC)CC	–	–	–	–	103
C1=C(c2ccccc2)CCNC1	–	–	–	–	–
CCOc1cc2c(cc1OCC)-n1cccc1C(c1cccc(F)c1)NC2 (stereo unspecified)	–	26	–	–	–
COC(=O)C1=C(c2ccc(OC(F)(F)F)cc2)C[C@@H]2CC[C@H]1N2C(=O)NC1CCCCC1	37	–	–	–	–
CN(C)C(=O)OCc1n(C)cc[n+]1C	·	·	·	–	·
COC(=O)[C@@H]1[C@@H](CO)[C@@H]2Cn3c(ccc(-c4ccccc4)c3=O)[C@H]1N2CC1CC1	–	–	–	·	–
COC(=O)[C@@H]1[C@@H](CO)[C@@H]2Cn3c(ccc(-c4ccncc4)c3=O)[C@H]1N2S(=O)(=O)c1ccccc1F	–	–	–	·	–
CCC(=O)N1[C@@H]2c3ccc(-c4cccc(F)c4)c(=O)n3C[C@H]1[C@H](CO)[C@H]2C(=O)OC	–	–	–	·	–
CCCN1[C@@H]2c3ccc(-c4ccc(OC)cc4)c(=O)n3C[C@H]1[C@H](CO)[C@H]2C(=O)OC	–	–	–	·	–
Fc1ccccc1CNCCc1c[nH]c2ccccc12	32	–	–	–	–
N#Cc1cccc(-c2ccc([C@@H]3[C@@H](CO)N4CCCCN(C(=O)Cc5ccncc5)C[C@H]34)cc2)c1	–	–	–	·	–
Brc1ccc2[nH]cc(/C=N/N3CCCCC3)c2c1	–	26	–	–	–
CCOC(=O)[C@@H]1[C@@H]2NC(=S)N[C@@]1(C)Oc1ccccc12	–	–	–	·	–
SMILES	DENV2 CPE rescue	AF4-AF9 inh	ERp5 block	PDI turbidity	ERAP1 HTS inh
O=C(CN1CC(c2ccccc2)CC1=O)Nc1ccccc1 (stereo unspecified)	115	–	–	·	–
O=C1C2C3CCC(O3)C2C(=O)N1c1cccc(F)c1 (stereo unspecified)	–	–	–	–	–
Cc1[nH]c2ccccc2c1C1=CCNCC1	–	38	–	–	–
COC(=O)C1=C(c2ccc(OC(F)(F)F)cc2)C[C@@H]2CC[C@H]1N2C(=O)NCCNC(C)=O	–	–	–	–	·
CCC(c1ccc(C)cc1)N1C(=O)C2C3CCC(O3)C2C1=O (stereo unspecified)	25	–	–	–	–
COC(=O)[C@H]1[C@H](CO)[C@H]2Cn3c(cccc3=O)[C@@H]1N2C(=O)C1CCC1	–	–	–	·	–
CCCN1[C@@H]2Cn3c(ccc(-c4ccccc4)c3=O)[C@H]1[C@@H](C(=O)OC)[C@@H]2CO	–	–	–	·	–
COC(=O)C1C2CC[C@@H](CC1OC(=O)c1ccccc1)N2 (stereo partly specified)	·	·	·	–	·
CCCN(CCC)CCc1c[nH]c2ccccc12	–	·	–	·	–
CCOc1cc2c(cc1OCC)-n1cccc1C(c1ccc(C)cc1C)NC2 (stereo unspecified)	–	26	–	–	–
O=P1(c2ccccc2)Nc2ccccc2N1c1ccccc1 (stereo unspecified)	–	28	–	–	–
